Assay outcomes deposited in PubChem BioAssay by National Center for Advancing Translational Sciences (NCATS).
TRPV1 PAM = enhances activation of the human vanilloid receptor TRPV1; Q8NER1; TRPV1-expressing cells, Fluo-8 calcium influx, capsaicin EC20 potentiation; potentiation, % at 8.33 µM; 0.02% of 320,000 active; AID 540277; in the data active means potentiation above about 80%; inconclusive means between about 30% and that limit
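Cells expressing TRPV1 were dye-loaded with Fluo-8 and read kinetically: 10 s baseline, 3 min after compound (agonist portion), then 2 min after EC20 capsaicin (allosteric enhancer portion). Calcium-bound dye fluorescence at 480/520 nm.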
TRPV1 ag = agonists of human vanilloid receptor 1 (TRPV1). TRPV1-expressing cells, Fluo-8 calcium influx, agonist mode. Q8NER1. 0.19% of 320,000 active. activation, % at 8.33 µM. AID 540275; in the data active means activation above about 80%; inconclusive means between about 30% and that limit
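Cells expressing TRPV1 were dye-loaded with Fluo-8 and read kinetically: 10 s baseline, 3 min after compound (agonist portion), then 2 min after EC20 capsaicin (allosteric enhancer portion). Calcium-bound dye fluorescence at 480/520 nm.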
KCNH2 3.1 block = KCNH2 3.1 (human) potassium channel inhibition; U2OS KCNH2 3.1, thallium flux FluxOr; stronger effect = lower value; activity change, % (tested at about 1.8 µM); 0.95% of 340,000 active; AID 720553;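 active means maximum activity change below -70%; inconclusive means maximum activity change from -70% to -50%; inactive means maximum activity change above -50%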;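 further: thallium influx rate constant from kinetic fluorescence after stimulation buffer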
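Virally transduced U2OS (3.1 isoform, 4 h infection in dark at RT) → overnight 37 C → FluxOr + Red40 in HBSS/HEPES, 45 min → stimulation buffer, 2 min kinetic read → rate constant vs DMSO controls.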
ClpP mod = qHTS Assay for Activators of ClpP | ATP-dependent Clp protease proteolytic subunit (Bacillus subtilis (strain 168)), P80244 | purified B. subtilis ClpP, FRET peptide cleavage, 20 min | Potency, µM (series often up to 57.5 µM) | 1.9% of 340,000 active | AID 651965, 2013; active means well fitted falling curve with a large enough effect; inconclusive means small, poorly fitted or top-dose-only effect; inactive means no such curve, though single readings can be large or run the other way; further: the source files actives as falling curves though it sought activators and does not explain the sign; nearly all actives have a fitted effect of over 65% in size
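FRET quenching reversal measured ClpP activation: 10 microg/mL B. subtilis ClpP at pH 8 with the FRET-FV decapeptide, read at 430 nm after 320 nm excitation. The 20-min minus 0-min signal was scaled between DMSO/no-enzyme wells and ADEP (5.8 microM final).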
hERG WT inh = inhibitors of human wildtype KCNH2 potassium channel; Q12809; U2OS, BacMam KCNH2, thallium flux FluxOr; stronger effect = lower value; activity change, % at 1.84 µM; 0.37% of 340,000 active;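 active means maximum activity change below -70%; inconclusive means maximum activity change between -70% and -50%; inactive means maximum activity change above -50%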
Target sequence (Q12809 whole entry, looked up): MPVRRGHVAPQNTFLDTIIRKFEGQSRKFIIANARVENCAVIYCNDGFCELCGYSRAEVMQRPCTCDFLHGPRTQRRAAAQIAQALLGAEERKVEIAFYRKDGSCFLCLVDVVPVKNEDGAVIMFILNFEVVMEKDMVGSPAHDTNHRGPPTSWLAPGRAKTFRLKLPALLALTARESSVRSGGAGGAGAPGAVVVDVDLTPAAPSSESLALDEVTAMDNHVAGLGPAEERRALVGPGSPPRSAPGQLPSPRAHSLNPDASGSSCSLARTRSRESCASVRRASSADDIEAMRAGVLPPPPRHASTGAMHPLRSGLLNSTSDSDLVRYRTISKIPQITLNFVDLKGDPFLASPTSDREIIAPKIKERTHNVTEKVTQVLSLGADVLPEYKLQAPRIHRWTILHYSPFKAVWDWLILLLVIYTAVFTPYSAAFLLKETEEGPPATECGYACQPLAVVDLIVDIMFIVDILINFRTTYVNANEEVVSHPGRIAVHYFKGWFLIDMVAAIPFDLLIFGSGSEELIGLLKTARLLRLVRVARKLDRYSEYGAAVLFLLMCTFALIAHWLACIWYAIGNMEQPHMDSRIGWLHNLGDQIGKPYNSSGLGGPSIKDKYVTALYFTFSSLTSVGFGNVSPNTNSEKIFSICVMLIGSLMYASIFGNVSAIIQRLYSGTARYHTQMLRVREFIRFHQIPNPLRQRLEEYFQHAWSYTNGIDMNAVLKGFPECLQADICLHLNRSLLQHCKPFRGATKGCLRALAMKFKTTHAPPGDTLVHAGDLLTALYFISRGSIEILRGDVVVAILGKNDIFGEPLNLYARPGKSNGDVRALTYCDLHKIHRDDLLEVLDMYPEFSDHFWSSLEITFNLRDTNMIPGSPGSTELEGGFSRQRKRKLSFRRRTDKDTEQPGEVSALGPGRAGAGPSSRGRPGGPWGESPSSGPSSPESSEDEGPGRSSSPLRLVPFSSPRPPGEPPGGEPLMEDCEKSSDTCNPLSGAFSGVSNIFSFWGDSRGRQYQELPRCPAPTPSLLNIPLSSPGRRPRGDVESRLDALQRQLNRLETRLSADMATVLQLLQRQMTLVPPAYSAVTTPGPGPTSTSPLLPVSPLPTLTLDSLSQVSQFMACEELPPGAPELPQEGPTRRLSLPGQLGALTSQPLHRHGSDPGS
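U2OS cells were transduced with wild-type KCNH2 virus (2.03 x 10^8 / mL) for 4 h at room temperature, then cultured overnight at 37 C. Thallium flux was read with FluxOr dye. Rate constants were normalized to DMSO controls.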
p53 reactivation = mutant p53 re-activation in reporter cells; H1299 p53-A138V BP100-luciferase reporter, luminescence, 24 h; Potency, µM (doses to about 92.2 µM), most hits filed as activators; 0.063% of 320,000 active; AID 504706; active means well fitted activation curve with a large enough effect; inconclusive means small, poorly fitted or top-dose-only effect; inactive means no such curve, though single readings can be large or run the other way; further: nearly all actives have a fitted effect of over 45% in size
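p53-null H1299 cells stably carrying temperature-sensitive p53-A138V and a BP100-luciferase reporter were pinned with compounds (4-point, 1:5 series) and held 24 hrs at 37 deg C. Luminescence was read 10 min after detection reagent.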
Hits are given with their value; - = inactive; ? = inconclusive; . = not tested or not shown. Rows were chosen to be rich in hits. Some 2.6% of all compounds tested hit in one or more screens of this group.

SMILES | TRPV1 PAM | TRPV1 ag | KCNH2 3.1 block | ClpP mod | hERG WT inh | p53 reactivation
CCN(Cc1ccccc1)C(=O)C1CCN(Cc2ccc(SC)cc2)CC1 | - | - | -94 | - | -114 | -
COc1cc(/C=N/NC(=O)c2ccc(Cl)c(S(N)(=O)=O)c2)ccc1OCC(N)=O | - | - | - | . | -142 | -
CCc1nc2ccc(C(=O)NCCc3ccccn3)cn2c1N(CC)Cc1cccc(Br)c1 | . | . | . | - | . | .
Cc1noc(C)c1C(=O)OCC(=O)N(C)C1CCS(=O)(=O)C1 (configuration not stated) | - | - | - | . | - | -
Cc1ccccc1C(=O)NC(CC(C)C)C(=O)NN1C(=O)c2ccccc2C1=O (configuration not stated) | - | - | - | . | - | -
C(#Cc1ccccc1)C[N+]1(CC#Cc2cccc3ccccc23)CCCC1 | - | - | -80 | - | - | -
CCCCOc1ccccc1C1C(C(=O)OC)=CN(CC)C=C1C(=O)OC | - | ? | - | 14µM | - | -
COc1ccc(OCC(O)CN2CCNCC2)cc1 (configuration not stated) | - | - | - | - | - | -
COc1ccc(NC(=O)C2Cc3c(-c4cccc(NC(C)=O)c4)ccnc3O2)cn1 (configuration not stated) | . | . | . | - | . | .
O=C(NCc1ccccc1Cl)c1nnc(Cc2cccc(F)c2)o1 | . | . | . | - | . | .
COc1ccc(NC(=O)C2c3ccccc3OCC(=O)N2Cc2cccnc2)cc1 (configuration not stated) | . | . | . | - | . | .
CCOC(=O)c1cccc(NS(=O)(=O)c2ccc3[nH]c4c(c3c2)CCCC4)c1 | . | . | . | - | . | .
CCN1C=C(C(=O)OC)C(c2cccc(C)c2)C(C(=O)OC)=C1 | - | - | - | 6.3µM | - | -
COc1cc(NS(=O)(=O)c2ccc(NC(=S)NC(=O)CC(C)C)cc2)nc(OC)n1 | - | - | - | - | -118.1 | -
Brc1ccc(-c2cn3c(n2)CCc2ccc4cccnc4c2-3)cc1 | - | - | - | 28.2µM | - | -
c1cnc2[nH]ccc2c1 | . | . | . | - | . | .
COC(=O)c1ccsc1NC(=O)CSc1nnnn1-c1ccccc1SC | - | - | -88 | - | - | -
COc1ccc(CCN2C(=O)C3C4C=CC(C3C2=O)C2C(=O)N(CCc3ccc(OC)c(OC)c3)C(=O)C42)cc1OC (configuration not stated) | ? | - | - | 1.8µM | - | -
COC(=O)c1ccc(OCC2c3cc(OC)c(OC)cc3CCN2C(=O)c2ccco2)cc1 (configuration not stated) | - | - | -173 | - | - | -
Cc1ccc(N(C)S(=O)(=O)c2ccc(C)cc2)cc1 | - | - | - | - | - | -
Cc1nn(-c2ccccc2)c(N2CCCC2)c1/C=C1\N=C(c2ccc(OC(C)C)cc2)OC1=O | - | - | -75 | - | - | -
O=S(=O)(c1ccc2[nH]c3c(c2c1)CCCCC3)N1CCN(c2cccc(Cl)c2)CC1 | . | . | . | - | . | .
CCOC(=O)Cn1c(-c2ccccn2)nc2ccccc21 | - | - | - | 28µM | - | -
Cc1c(C(=O)Nc2ccccc2)cnn1-c1ccccc1 | . | . | - | - | - | .
CC(C)(C)OC(=O)Nc1ccccc1-n1nnnc1C(C(=O)c1ccc(F)cc1)N1CCN(c2ccccn2)CC1 (configuration not stated) | . | . | . | - | . | .
SMILES | TRPV1 PAM | TRPV1 ag | KCNH2 3.1 block | ClpP mod | hERG WT inh | p53 reactivation
Cc1ccc(Cl)cc1N1CCN(C(=O)CSc2ccsc2[N+](=O)[O-])CC1 | - | - | - | 28.2µM | - | -
O=C(CSc1nc2[nH]c(=O)cc(O)c2s1)Nc1nccs1 | - | - | - | 31.6µM | - | -
COc1cccc(OC)c1OCCCN1CCC(Cc2ccccc2)CC1 | - | - | -70 | . | - | .
O=c1[nH]c2cc3c(cc2cc1CN(Cc1cccs1)Cc1nnnn1Cc1ccco1)OCCO3 | - | - | - | ? | - | -
C=CCOC(=O)C1=C(C)NC(C)=C(C(=O)OCC=C)C1c1ccc(O)cc1 | - | - | - | 22µM | - | -
Cc1cccc(NS(=O)(=O)c2ccc3c(c2)n(C)c(=O)n3C)c1C | . | . | . | - | . | .
Nc1nc(-c2c[nH]c3ccccc23)cs1 | - | - | - | - | - | -
CCOC(=O)C1(Cc2ccccc2C(F)(F)F)CCN(C(C)CCn2cccn2)CC1 (configuration not stated) | - | - | -85 | . | - | -
COc1ccc(C2C=C(c3ccccc3)Nc3nc(NC(=O)/C=C/c4ccccc4OC)nn32)cc1 (configuration not stated) | . | . | . | - | . | .
Cc1ccc2c(C)nc(N/C(N)=N/S(=O)(=O)c3ccccc3)nc2c1 | - | - | - | 28.2µM | - | -
COc1ccc(NS(=O)(=O)c2cc3[nH]c(=O)c(=O)[nH]c3cc2C)cc1OC | . | . | . | - | . | .
CCOc1ccc(CN2CCN(c3ncnc4scc(-c5ccccc5)c34)CC2)cc1 | - | - | -116.1 | - | -141.4 | -
COc1cccc(CNC(=O)CSc2n[nH]c(-c3ccccc3Cl)n2)c1 | . | . | . | - | . | .
Cc1sc(NC(=O)CS(=O)(=O)c2ccccc2)c(C(N)=O)c1C | - | - | - | 28.2µM | - | -
COc1ccccc1C=CC(=O)C=Cc1ccccc1OC | . | . | - | 28µM | - | .
COc1ccc(-n2cc(-c3ccccc3)[nH]c2=S)cc1 | - | - | - | 14µM | - | ?
O=C(c1cccc(C(F)(F)F)c1)C1CCCN(Cc2cccn2-c2ccccn2)C1 (configuration not stated) | - | - | -109 | . | ? | -
CN(CC(=O)O)c1ccc(/C=C/c2ccnc3ccccc23)cc1 | . | . | . | - | . | .
O=C(NCC(=O)N1CC=C(c2ccccc2)CC1)c1ccc(OC(F)F)cc1 | . | . | -80 | - | - | -
Cc1ccc(CC(=O)NO)cc1 | . | . | . | - | . | .
Cc1ccc(NCc2nc3ccccc3n2C)cc1 | . | . | - | 14µM | - | .
